Measurements taken from PubChem BioAssay.
“And” between values parts separate entries of the source, which are not always exact repeats. Identical values can stand only once. Inconclusive results are not listed. The source made the active and inactive calls. Unless noted, how the calls were made is not given here.

Assays:
[1] = growth inhibition of DIPG glioma cells, dose response, cell-based, SU-DIPG-XVII, MIPE5.0, CellTiter-Glo, qHTS (AID 1347060; cut-off not given, nearly all actives have AC50 up to about 26 µM;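 on AC50: cells exposed to compound for 48 hours before viability readout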); settings: SU-DIPG-XVII viability, CellTiter-Glo ATP luminescence
[2] = growth inhibition of DIPG glioma cells, dose response, cell-based, SU-DIPG-XIII, MIPE4.0, CellTiter-Glo, qHTS (AID 1347061; cut-off not given, nearly all actives have AC50 up to about 37 µM;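 further: cells exposed to compound for 48 hours before readout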); settings: SU-DIPG-XIII viability, CellTiter-Glo ATP luminescence
[3] = growth inhibition of DIPG glioma cells, dose response, cell-based, JHH-DIPG-1, MIPE4.0, CellTiter-Glo, qHTS (AID 1347062; cut-off not given, nearly all actives have AC50 up to about 27 µM); settings: JHH-DIPG-1 viability, CellTiter-Glo ATP luminescence
[4] = growth inhibition of DIPG glioma cells, dose response, cell-based, SU-DIPG-IV, MIPE4.0, CellTiter-Glo, qHTS (AID 1347063; cut-off not given, nearly all actives have AC50 up to about 30 µM;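 further: compound exposure lasted 48 hours before the viability readout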); settings: SU-DIPG-IV viability, CellTiter-Glo ATP luminescence
[5] = growth inhibition of DIPG glioma cells, dose response, cell-based, SU-DIPG-XIII, MIPE5.0, CellTiter-Glo, qHTS (AID 1347064; cut-off not given, nearly all actives have AC50 up to about 23 µM); settings: SU-DIPG-XIII viability, CellTiter-Glo ATP luminescence
[6] = viability loss in pontine glioma line – cell-based, SU-DIPG-XXV, MIPE5.0, CellTiter-Glo, qHTS, dose response (AID 1347065; cut-off not given, nearly all actives have AC50 up to about 26 µM;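 further: cells exposed to compound for 48 hours before ATP readout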); settings: CellTiter-Glo ATP luminescence
[7] = SU-DIPG-VI glioma cell viability, MIPE4.0 library, CellTiter-Glo luminescence, qHTS (AID 1347066; cut-off not given, nearly all actives have AC50 up to about 30 µM;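 further: cells exposed to compound for 48 hours before readout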); settings: CellTiter-Glo ATP luminescence
[8] = JHH-DIPG-1 glioma cell viability, MIPE5.0 library, CellTiter-Glo luminescence, qHTS (AID 1347067; cut-off not given, nearly all actives have AC50 up to about 26 µM;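 further: cells exposed to compound for 48 hours before readout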); settings: JHH-DIPG-1 glioma viability, CellTiter-Glo ATP luminescence
[9] = viability rescue of complex I mutant cybrids, primary screen, cell-based, galactose medium, ATP luminescence (AID 1645843;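 active means z-score of at least 1.8 in each of two replicates, scored against plate mean and spread of sample wells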;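 further: positive z means more ATP and so rescue of galactose-driven cybrid death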); settings: complex I mutant cybrid cells, 72 h, stronger effect = higher value
[10] = test system: Neuropilin-2 / VEGF-C interaction (human); assay: inhibitors of NRP2–VEGF-C binding, biochemical, microplate binding format, z-score (AID 743281); settings: microplate NRP2/VEGF-C binding assay; stronger effect = lower value
[11] = SU-DIPG-XXV glioma cell viability, MIPE5.0 library, qHTS (AID 1347068; cut-off not given, nearly all actives have IC50 up to about 30 µM)
[12] = modifiers of HSF1 nuclear foci, imaging, Selleck Cancer Library (AID 1347162; in the data active means plate-normalised HSF1 focus index below about 0.46); settings: human cells, at 10 µM; SSMD: measured here: HSF1 foci SSMD mean; cell count: measured here: cell number; plate-normalised HSF1 focus index: stronger effect = lower value
[13] = target: NAD(+) hydrolase SARM1 (Homo sapiens) (UniProt Q6SZW1); assay: SARM1 TIR NADase inhibitors, cell lysate, NAD-Glo luminescence (AID 1508614;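 active means compound whose remaining NAD level is above about 45 nM, limit read from the data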); settings: SAM-TIR HEK293T lysate NADase, at 1 µM, stronger effect = higher value
NAD(+) hydrolase SARM1 (Homo sapiens), sequence (Q6SZW1 whole entry, looked up, the tested form may be a part): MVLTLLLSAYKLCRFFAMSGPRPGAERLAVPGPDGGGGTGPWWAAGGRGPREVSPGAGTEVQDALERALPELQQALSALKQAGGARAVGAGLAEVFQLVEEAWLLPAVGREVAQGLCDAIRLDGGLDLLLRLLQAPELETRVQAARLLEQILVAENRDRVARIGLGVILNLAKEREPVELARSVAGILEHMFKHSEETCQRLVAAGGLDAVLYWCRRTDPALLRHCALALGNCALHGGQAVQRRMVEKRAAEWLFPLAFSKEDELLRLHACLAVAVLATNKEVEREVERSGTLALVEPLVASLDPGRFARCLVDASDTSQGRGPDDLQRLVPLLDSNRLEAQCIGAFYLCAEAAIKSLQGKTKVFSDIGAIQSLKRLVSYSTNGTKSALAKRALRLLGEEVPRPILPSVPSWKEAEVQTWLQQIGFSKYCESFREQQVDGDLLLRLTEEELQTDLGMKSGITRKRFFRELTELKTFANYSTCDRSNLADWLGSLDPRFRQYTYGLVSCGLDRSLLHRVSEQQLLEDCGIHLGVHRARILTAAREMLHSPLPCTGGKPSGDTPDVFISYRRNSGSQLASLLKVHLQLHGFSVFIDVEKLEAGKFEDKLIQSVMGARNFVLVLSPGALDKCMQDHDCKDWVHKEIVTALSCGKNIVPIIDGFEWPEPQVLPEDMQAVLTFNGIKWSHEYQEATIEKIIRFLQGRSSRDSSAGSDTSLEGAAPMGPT

[14] = target: Mitogen-activated protein kinase 7 (Homo sapiens) (UniProt Q13164); assay: ERK5 transactivation activators in reporter cells, primary screen, cell-based, HTS (AID 1508626;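 active means luciferase signal above three times the same-plate solvent-only control wells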;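 further: luciferase driven by Gal4-ERK5 fusion binding five Gal4 sites before minimal TATA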); settings: HeLa Gal4-ERK5 transactivation, 18 h, at 5 µM, stronger effect = higher value
Mitogen-activated protein kinase 7 (Homo sapiens), sequence (Q13164 whole entry, looked up, the tested form may be a part): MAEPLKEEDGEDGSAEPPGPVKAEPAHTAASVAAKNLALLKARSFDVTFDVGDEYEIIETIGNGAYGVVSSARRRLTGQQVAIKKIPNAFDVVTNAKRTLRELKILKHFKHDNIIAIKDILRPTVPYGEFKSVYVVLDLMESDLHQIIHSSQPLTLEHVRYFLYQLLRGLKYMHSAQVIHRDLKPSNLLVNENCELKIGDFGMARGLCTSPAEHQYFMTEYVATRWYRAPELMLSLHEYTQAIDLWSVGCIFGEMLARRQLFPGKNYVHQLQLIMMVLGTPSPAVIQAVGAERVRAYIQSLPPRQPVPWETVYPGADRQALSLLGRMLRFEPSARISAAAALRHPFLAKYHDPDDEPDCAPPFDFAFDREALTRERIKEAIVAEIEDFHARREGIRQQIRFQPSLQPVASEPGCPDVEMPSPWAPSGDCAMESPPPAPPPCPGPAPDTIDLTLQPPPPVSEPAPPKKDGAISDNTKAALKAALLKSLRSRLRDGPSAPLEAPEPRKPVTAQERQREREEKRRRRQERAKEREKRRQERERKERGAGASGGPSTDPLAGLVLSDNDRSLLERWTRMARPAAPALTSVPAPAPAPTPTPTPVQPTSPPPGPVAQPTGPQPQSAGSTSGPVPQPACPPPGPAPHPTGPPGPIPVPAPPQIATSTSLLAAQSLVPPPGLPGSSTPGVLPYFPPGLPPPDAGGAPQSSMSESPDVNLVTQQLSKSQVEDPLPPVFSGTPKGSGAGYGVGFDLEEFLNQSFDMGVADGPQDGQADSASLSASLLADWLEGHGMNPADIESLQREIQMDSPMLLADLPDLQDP

[15] = circadian clock period modulators, cell-based, LOPAC library, luminescence reporter (AID 2774); settings: circadian reporter cells, at 7 µM, actives lie on both sides;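 further: values are relative to mean of DMSO wells on each plate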
[16] = test system: Hepatitis C virus NS3 helicase; assay: HCV NS3 helicase inhibitors, primary screen, biochemical, fluorescence polarization, LOPAC1280 library (AID 687035; in the data active means inhibition above about 37%); settings: Purified HCV NS3 helicase, Cy5-dT15 ssDNA binding fluorescence polarization; stronger effect = higher value; concentration not given here
[17] = Cy5 fluorescence quenching or enhancement artefacts, artefact control for HCV NS3 helicase inhibitor project, biochemical, LOPAC1280 (AID 687037); settings: Cy5-DNA-NS3h complex fluorescence interference counterscreen
[18] = test system: Aerobactin synthetase IucA (Klebsiella pneumoniae); assay: IucA aerobactin synthetase inhibitors, biochemical, Tocris library, absorbance (AID 1345561); settings: purified IucA enzyme assay, absorbance (OD) read-out; stronger effect = lower value;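 tested at 8 µM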;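 further: 100% = enzyme without compound and 0% = no enzyme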
[19] = phospholipid biosynthesis inhibitors in animal cells, primary screen, cell-based, LOPAC library, screen 4 (AID 1347384); settings: phospholipid biosynthesis inhibition screen, at 10 µM
[20] = ICB984 medulloblastoma cell growth inhibition, synergistic combos for chromothripsis tumors, cisplatin or BGB combos (AID 1671451); settings: ICB984 medulloblastoma cells, drug combinations, stronger effect = higher value;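 further: cells exposed for 96 hours before readout; 0% = vehicle DMSO and 100% = killing by high DMSO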

CC(Cc1ccc(O)c(O)c1)(NN)C(=O)O (stereo not given)
inactive: outcome [1] | outcome [2] | outcome [3] | outcome [4] | outcome [5] | outcome [6] | outcome [7] | outcome [8] | z-score [9] -1.27

O=C1CN2Cc3c(ccc(Cl)c3Cl)N=C2N1
7390 and 7000: cell count [12]
2.08 and 2.35: SSMD [12]
inactive: outcome [10] | outcome [1] | outcome [2] | outcome [3] | outcome [5] | outcome [6] | outcome [8] | outcome [11] | plate-normalised HSF1 focus index [12] 1.08 and 1.14 | remaining NAD [13] 10 nM | luciferase signal [14] 40 AU | z-score [9] 0.465 and 0.535

COc1nc(C)nc(Cl)c1NC1=NCCN1
inactive: period change [15] -0.08 h | inhibition [16] -4% | fluorescence ratio (interference) [17] 0.9 | z-score [10] -0.63 | remaining activity [18] 93.9% | outcome [2] | outcome [3] | outcome [4] | outcome [5] | outcome [6] | outcome [7] | outcome [11] | outcome [19] | z-score [9] 0.36 and 1.01 and 0.165
active: AC50 [1] 23.5 µM

CC(C)NCC(O)c1ccc(NS(C)(=O)=O)cc1 (stereo not given)
inactive: period change [15] -0.07 h | inhibition [16] -2% | fluorescence ratio (interference) [17] 1 | z-score [10] -0.291 | remaining activity [18] 91.3% | outcome [1] | outcome [3] | outcome [4] | outcome [5] | outcome [6] | outcome [7] | outcome [8] | outcome [11] | outcome [19] | remaining NAD [13] 10 nM

CCOC(=O)c1ccc(OC(=O)CCCCCN=C(N)N)cc1
inactive: z-score [10] -0.315 | remaining activity [18] 124% | outcome [1] | outcome [2] | outcome [3] | outcome [4] | outcome [5] | outcome [7] | outcome [8] | outcome [11] | z-score [9] 0.415 and -0.085

CC(C)C[C@H](NC(=O)[C@@H](O)[C@H](N)Cc1ccccc1)C(=O)O
inactive: period change [15] 0.15 h | inhibition [16] -4% | fluorescence ratio (interference) [17] 1 | z-score [10] 0.0206 | remaining activity [18] 117% | outcome [1] | outcome [3] | outcome [5] | outcome [8] | outcome [11] | plate-normalised HSF1 focus index [12] 1.13 | outcome [19] | z-score [9] 0.375 and 0.725
active: AC50 [4] 18.7 µM | AC50 [7] 20.9 µM
7080: cell count [12]
2.45: SSMD [12]

Cc1cccc(CCN2CCC(C(=O)c3ccc(NS(C)(=O)=O)cc3)CC2)n1
inactive: z-score [10] -0.668 | remaining activity [18] 104% | z-score [9] 0.46 and -0.045

CC(C)(S)C(N)C(=O)O (stereo not given)
inactive: z-score [9] -0.255

CC(=O)NC[C@H]1CN(c2ccc(N3CCOCC3)c(F)c2)C(=O)O1
inactive: z-score [10] 0.877 | outcome [1] | outcome [2] | outcome [3] | outcome [4] | outcome [5] | outcome [6] | outcome [7] | outcome [8] | outcome [11] | outcome [19] | remaining NAD [13] 10 nM | z-score [9] 1.22 and -0.185

CN1[C@@H]2CCC[C@H]1CC(NC(=O)c1nn(C)c3ccccc13)C2 (stereo not given in full)
inactive: z-score [10] 1.21 | outcome [1] | outcome [2] | outcome [3] | outcome [5] | outcome [6] | outcome [7] | outcome [8] | outcome [11] | remaining NAD [13] 10 nM | z-score [9] 0.01

CCN(CC)CC#CCOC(=O)C(O)(c1ccccc1)C1CCCCC1 (stereo not given)
inactive: period change [15] -0.025 h | inhibition [16] -3% | fluorescence ratio (interference) [17] 0.9 | outcome [2] | outcome [3] | outcome [4] | outcome [7] | outcome [19] | remaining NAD [13] 10 nM | luciferase signal [14] 68 AU | z-score [9] -1.22 and -1.39

O=c1[nH]c(=O)n(C2CCCO2)cc1F (stereo not given)
-0.171% and -21.9%: inhibition ([20]; cisplatin combo, at 0.05 µM)
-7.2% and -19%: inhibition ([20]; BGB IC20 combo, at 0.005 µM)
-27.4% and -5.1%: inhibition ([20]; cisplatin combo, at 5 µM)
-14.4% and -20.1%: inhibition ([20]; BGB IC40 combo, at 0.005 µM)
-9.38% and -50%: inhibition ([20]; cisplatin combo, at 0.5 µM)
1.9% and -33.4%: inhibition ([20]; measured here: 5 uM single agent, at 5 µM)
inactive: z-score [10] -1.02 | outcome [1] | outcome [2] | outcome [3] | outcome [4] | outcome [5] | outcome [6] | outcome [7] | outcome [8] | outcome [11] | outcome [19] | z-score [9] 1.17 and 0.3 | inhibition ([20]; at 0.5 µM) -2.47% and -35.6%
3.65% and -15.9%: inhibition ([20]; BGB IC40 combo, at 0.05 µM)
